Data reported in the supplement of paper PMC12067093, “Discovery and optimisation of a covalent ligand for TRIM25 and its application to targeted protein ubiquitination” (Chemical Science, 2025).
The full data set covers some 21,000 targets. This sample favours those with the largest changes.

What follows are targets tested with Cc1cc(ccc1-c1ccccc1)C(=O)N1CCCN(CC1)C(=O)CCl [compound 10] (assay: probe-labelled cysteine peptide fold change vs DMSO (competition) (log2 fold change); higher = less target engagement (more negative = stronger competition)). Settings: 50 µM; THP-1; incubation time: 4 h.
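Also: competitive profiling in live THP-1 cells: cysteine peptides tagged with an iodoacetamide desthiobiotin (IA-DTB) probe, intensity after compound treatment relative to DMSO-treated cells.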

Sequence of UniProt P26358 (P26358 whole entry, looked up): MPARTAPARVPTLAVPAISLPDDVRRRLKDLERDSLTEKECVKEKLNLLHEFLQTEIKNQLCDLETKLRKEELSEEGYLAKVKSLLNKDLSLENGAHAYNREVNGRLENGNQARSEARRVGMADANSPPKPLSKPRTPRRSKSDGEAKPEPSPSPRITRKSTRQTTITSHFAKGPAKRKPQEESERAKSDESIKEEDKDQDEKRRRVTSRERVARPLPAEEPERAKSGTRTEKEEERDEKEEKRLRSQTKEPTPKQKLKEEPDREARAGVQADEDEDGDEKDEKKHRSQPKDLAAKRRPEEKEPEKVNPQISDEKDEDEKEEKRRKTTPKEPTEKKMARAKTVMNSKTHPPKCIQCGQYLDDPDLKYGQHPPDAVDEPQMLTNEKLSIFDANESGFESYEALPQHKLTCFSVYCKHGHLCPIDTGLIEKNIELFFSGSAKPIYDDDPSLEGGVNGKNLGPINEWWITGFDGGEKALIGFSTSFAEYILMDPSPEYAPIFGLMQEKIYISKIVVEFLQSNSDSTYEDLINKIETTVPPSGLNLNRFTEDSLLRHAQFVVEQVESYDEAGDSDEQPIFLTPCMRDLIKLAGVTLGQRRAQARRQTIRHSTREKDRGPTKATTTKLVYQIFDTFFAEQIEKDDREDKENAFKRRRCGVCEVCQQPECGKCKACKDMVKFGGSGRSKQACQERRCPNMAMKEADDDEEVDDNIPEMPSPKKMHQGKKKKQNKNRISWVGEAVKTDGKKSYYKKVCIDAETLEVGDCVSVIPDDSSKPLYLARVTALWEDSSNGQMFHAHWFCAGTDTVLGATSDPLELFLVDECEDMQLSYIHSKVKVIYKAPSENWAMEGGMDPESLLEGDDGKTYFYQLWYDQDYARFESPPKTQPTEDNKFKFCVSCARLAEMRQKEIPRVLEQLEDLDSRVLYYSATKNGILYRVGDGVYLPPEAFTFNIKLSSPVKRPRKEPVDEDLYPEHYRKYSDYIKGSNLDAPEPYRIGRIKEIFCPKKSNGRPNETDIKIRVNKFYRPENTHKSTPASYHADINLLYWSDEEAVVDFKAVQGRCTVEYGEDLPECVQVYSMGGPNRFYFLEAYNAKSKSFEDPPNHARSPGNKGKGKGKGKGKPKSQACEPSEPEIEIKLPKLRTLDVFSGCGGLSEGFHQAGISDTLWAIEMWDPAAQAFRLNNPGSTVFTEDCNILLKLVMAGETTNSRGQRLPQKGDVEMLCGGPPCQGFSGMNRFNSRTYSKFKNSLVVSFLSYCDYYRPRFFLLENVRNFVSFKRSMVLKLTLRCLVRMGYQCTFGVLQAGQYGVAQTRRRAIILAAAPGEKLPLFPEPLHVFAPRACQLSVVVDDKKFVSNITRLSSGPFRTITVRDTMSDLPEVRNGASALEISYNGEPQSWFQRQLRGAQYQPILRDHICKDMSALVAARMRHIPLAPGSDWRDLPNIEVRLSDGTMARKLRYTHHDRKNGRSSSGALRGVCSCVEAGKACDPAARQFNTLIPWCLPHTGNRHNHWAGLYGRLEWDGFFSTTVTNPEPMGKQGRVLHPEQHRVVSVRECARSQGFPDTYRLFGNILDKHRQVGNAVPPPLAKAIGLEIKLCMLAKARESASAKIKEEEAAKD
Sequence of UniProt P17812 (P17812 whole entry, looked up): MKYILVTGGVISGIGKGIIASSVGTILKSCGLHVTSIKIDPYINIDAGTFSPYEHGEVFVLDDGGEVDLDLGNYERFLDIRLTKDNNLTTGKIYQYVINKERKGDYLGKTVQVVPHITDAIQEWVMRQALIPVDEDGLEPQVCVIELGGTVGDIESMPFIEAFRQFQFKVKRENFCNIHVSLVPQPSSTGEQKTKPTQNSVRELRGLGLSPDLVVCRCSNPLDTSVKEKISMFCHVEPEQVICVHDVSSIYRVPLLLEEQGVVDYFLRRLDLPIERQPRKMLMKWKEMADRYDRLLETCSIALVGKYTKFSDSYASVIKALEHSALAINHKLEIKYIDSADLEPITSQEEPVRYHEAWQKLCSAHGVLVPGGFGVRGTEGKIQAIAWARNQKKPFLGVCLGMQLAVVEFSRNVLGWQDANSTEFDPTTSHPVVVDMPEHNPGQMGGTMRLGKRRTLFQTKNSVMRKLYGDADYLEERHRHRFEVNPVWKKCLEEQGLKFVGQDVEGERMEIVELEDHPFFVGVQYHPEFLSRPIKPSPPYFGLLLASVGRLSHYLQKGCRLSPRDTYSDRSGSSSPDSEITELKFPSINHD
Sequence of UniProt P53618 (P53618 whole entry, looked up): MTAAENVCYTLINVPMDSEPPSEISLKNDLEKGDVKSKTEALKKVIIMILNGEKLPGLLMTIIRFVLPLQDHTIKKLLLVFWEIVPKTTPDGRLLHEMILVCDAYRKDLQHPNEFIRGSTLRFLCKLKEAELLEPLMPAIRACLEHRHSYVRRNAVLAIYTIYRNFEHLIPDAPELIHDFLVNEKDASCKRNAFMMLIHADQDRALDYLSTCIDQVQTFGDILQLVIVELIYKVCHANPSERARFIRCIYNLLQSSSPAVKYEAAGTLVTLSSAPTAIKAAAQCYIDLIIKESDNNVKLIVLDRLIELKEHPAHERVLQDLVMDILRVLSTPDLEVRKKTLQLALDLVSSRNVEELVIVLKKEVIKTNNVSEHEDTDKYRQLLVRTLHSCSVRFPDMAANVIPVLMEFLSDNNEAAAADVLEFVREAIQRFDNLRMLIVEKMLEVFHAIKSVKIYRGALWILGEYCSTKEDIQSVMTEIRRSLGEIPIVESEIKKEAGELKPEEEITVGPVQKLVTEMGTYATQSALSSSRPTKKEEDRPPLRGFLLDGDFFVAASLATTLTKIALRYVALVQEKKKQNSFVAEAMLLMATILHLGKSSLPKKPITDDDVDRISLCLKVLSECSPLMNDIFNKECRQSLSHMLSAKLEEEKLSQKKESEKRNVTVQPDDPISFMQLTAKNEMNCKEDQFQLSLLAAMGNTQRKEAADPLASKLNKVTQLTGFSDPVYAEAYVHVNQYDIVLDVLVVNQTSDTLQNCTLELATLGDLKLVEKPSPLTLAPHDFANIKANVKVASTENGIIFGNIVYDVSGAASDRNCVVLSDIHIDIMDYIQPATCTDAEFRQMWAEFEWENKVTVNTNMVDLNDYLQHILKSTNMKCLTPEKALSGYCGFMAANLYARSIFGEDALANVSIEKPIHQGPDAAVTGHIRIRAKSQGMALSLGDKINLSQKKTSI
Sequence of UniProt P09668 (P09668 whole entry): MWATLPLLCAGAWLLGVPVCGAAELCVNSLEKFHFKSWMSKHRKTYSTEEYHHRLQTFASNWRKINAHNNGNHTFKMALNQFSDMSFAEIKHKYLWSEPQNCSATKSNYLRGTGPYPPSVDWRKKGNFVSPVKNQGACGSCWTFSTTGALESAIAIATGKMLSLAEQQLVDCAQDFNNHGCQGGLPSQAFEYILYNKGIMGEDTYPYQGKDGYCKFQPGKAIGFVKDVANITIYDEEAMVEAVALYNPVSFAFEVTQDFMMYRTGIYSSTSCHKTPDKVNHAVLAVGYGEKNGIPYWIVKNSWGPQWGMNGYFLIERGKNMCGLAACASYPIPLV
Sequence of UniProt Q96D53 (Q96D53 whole entry, looked up): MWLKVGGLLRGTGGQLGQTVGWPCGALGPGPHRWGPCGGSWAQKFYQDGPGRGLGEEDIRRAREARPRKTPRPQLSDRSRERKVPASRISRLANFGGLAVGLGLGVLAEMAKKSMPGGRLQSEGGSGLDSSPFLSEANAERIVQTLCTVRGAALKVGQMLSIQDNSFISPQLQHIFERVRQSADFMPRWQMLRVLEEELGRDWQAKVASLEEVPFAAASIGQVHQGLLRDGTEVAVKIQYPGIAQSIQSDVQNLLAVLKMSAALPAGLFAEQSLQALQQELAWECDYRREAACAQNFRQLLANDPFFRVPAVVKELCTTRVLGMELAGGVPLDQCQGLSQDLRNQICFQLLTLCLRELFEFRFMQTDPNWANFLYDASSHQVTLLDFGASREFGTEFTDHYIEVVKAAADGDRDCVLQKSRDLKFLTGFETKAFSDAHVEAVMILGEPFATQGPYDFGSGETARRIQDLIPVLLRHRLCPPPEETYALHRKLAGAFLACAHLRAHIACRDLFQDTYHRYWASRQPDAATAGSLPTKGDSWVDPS

With “CTSH_P09668_272_TGIYSSTSCHK (UniProt P09668)” as the target, how does the “probe-labelled cysteine peptide fold change” value read?
The value was -0.114.

Which “probe-labelled cysteine peptide fold change” value does the source give for “CTPS1_P17812_30_SCGLHVTSIK (UniProt P17812)” here?
Its value is 0.147.

With “COPB1_P53618_248_CIYNLLQSSSPAVKYEAAGTLVTLSSAPTAIK (UniProt P53618)” as the target, how does the “probe-labelled cysteine peptide fold change” value read?
The value was 0.0416.

With “DNMT1_P26358_1339_ACQLSVVVDDKK (UniProt P26358)” as the target, how does the “probe-labelled cysteine peptide fold change” value read?
The value was -1.16.

Which “probe-labelled cysteine peptide fold change” value does the source give for “COQ8B_Q96D53_508_AHIACR (UniProt Q96D53)” here?
Its value is -1.08.
